Bioassay records deposited in PubChem BioAssay by National Center for Advancing Translational Sciences (NCATS).
Compounds with a hit are over-represented: about 19% of the library has one in this group of screens.
HT1080NT lethal: qHTS for induction of synthetic lethality in tumor cells producing 2HG: qHTS for the HT-1080-NT fibrosarcoma cell line; HT-1080-NT fibrosarcoma viability, CellTiter-Glo ATP luminescence, 48 h; Potency, µM (titrated, usually from 46.1 µM), inactives show at the highest dose activity, negative = less viability, usual class: cytotoxic; hit rate 1.6% among 360,000;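 also: NT is the 2HG producing partner of a matched IDH1 knockdown line; potency is read from the fitted curve at half-maximal effect; 0% = DMSO-treated cells and -100% = media-only wells without cells; nearly all actives have a fitted effect of over 55% in size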
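Read-out is CellTiter-Glo luminescence after 10 minutes at room temperature, following 48 hours' compound treatment of HT-1080-NT cells (750 cells/well, RPMI, 5% FBS, 37 degrees C).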
TDP1 cell CPT: qHTS for Inhibitors of human tyrosyl-DNA phosphodiesterase 1 (TDP1): qHTS in cells in presence of CPT; AID 686979, 2013; Potency, µM (top dose mostly 46.2 µM), for inactives: top-dose activity change, negative = growth inhibition, actives largely listed as inhibitors; chicken DT40 Tdp1-/-;hTDP1 cells + 20 nM CPT, ATP luminescence, 48 h; hit rate 12% among 420,000; also: potency is read from the fitted curve at half-maximal effect; nearly all actives have a fitted effect of over 55% in size
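Cell growth measured by CellTiter-Glo luminescence after a minimum 48 h, 37 C compound exposure with 20 nM CPT in Tdp1-knockout DT40 cells stably expressing hTDP1, seeded 400/well; qHTS titration format.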
DT40 TDP1 no CPT: qHTS for Inhibitors of human tyrosyl-DNA phosphodiesterase 1 (TDP1): qHTS in cells in absence of CPT | DT40 Tdp1-/- hTDP1 cells, no CPT, ATP luminescence, 48 h | Potency, µM (highest dose often 46.2 µM), for inactives: at the top dose activity change, negative = growth inhibition, most hits filed as inhibitors | hit rate 15% among 420,000; also: potency is read from the fitted curve at half-maximal effect; nearly all actives have a fitted effect of over 55% in size
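Chicken DT40 Tdp1-/- cells stably complemented with human TDP1 were seeded at 400 cells/well with DMSO in place of 20 nM camptothecin. After compound pinning, cells grew at least 48 hr at 37 °C; viability read by CellTiter-Glo luminescence.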
HT1080 IDH1KD tx: qHTS for induction of synthetic lethality in tumor cells producing 2HG: qHTS for the HT-1080-IDH1KD cell line | Potency, µM (highest dose often 46.1 µM), inactives show at the highest dose activity, negative = toxicity, hits mostly cytotoxic | HT-1080 IDH1 knockdown viability, ATP luminescence, 48 h | AID 686971, 2013 | hit rate 2% among 360,000;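 also: potency is read from the fitted curve at half-maximal effect; 0% = DMSO wells and -100% = cell-free medium wells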
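% activity derives from luminescence (CellTiter-Glo), normalised to DMSO and no-cell wells. HT-1080-IDH1KD cells, 750/well, had 48 h compound exposure at 37 °C.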
IL1B secr inh: qHTS for Inhibitors of Inflammasome Signaling: IL-1-beta AlphaLISA Primary Screen; hit rate 4.7% among 360,000; AID 743279, 2014; THP-1 LPS/ATP IL-1B secretion, AlphaLISA, 16 h; active compounds read low; activity change, % at 57.5 µM; in the data active = activity change below about -50%; inconclusive = mostly about -30% to -49%
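THP-1 cells pretreated 1 hr with compounds (up to 57.5 uM final), then stimulated with LPS (250 ng/mL final) plus ATP (1.25 mM final); secreted IL-1B measured by AlphaLISA after 16 hr, decreased signal indicating inhibition.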
* marks the source's active call; other numbers are inactive results; i = inactive; ? = inconclusive; · = no result given. Unless noted, calls follow the shape of the dose curve; as a rule, active = well fitted curve in the direction sought with a large enough effect; inconclusive = small, poorly fitted or top-dose-only effect, or another doubt; inactive = no such curve, though single readings can be large; an effect the other way counts as inactive or inconclusive. Unless noted, % is scaled to controls: 0 for no effect and ±100 for the full control effect.

SMILES	HT1080NT lethal	TDP1 cell CPT	DT40 TDP1 no CPT	HT1080 IDH1KD tx	IL1B secr inh
O=C1c2ccccc2NC(c2cccc([N+](=O)[O-])c2)N1O (configuration not stated)	?	20.6µM*	?	-11.7%	18.9
CN(C)/C=N/n1cnc2ccccc2c1=O	5.2%	0.6%	-10.4%	29.0%	4.5
CC(C)c1ccc(NC(=O)C(c2ccccc2)N2CC(=O)Nc3ccccc32)cc1 (configuration not stated)	-8.8%	-13.5%	-23.5%	-6.5%	-4.8
Cc1cccnc1NC(=O)CCNC(=O)c1ccccc1Cl	4.3%	10.4%	5.0%	5.5%	13.0
Cc1cccc(C(=O)NC2CC3CCCC(C2)N3C(=O)Nc2ccccc2)c1 (configuration not stated)	-9.4%	-29.6%	?	1.5%	5.8
CCOc1ccc(NS(=O)(=O)c2cc(NC(=O)c3cccc(C)c3)ccc2Cl)cc1	?	16.4µM*	?	25.9µM*	?
CC1=C(C(=O)N2CCCCCC2)CC(CC(=O)NCc2cccs2)C(=O)N1Cc1ccccc1 (configuration not stated)	9.0%	-26.7%	?	15.8%	-15.6
COc1ccc(C(=O)N2CCc3cc(OC)c(OC)cc3C2c2ccc(OC)c(OC)c2)cc1 (configuration not stated)	-24.0%	?	?	?	-51.3*
COc1ccc(C(=O)Nc2ccc(C)cc2C(=O)c2ccccc2)cc1	-0.7%	-8.7%	-20.8%	-0.8%	-73.5*
C=CCN(C(=O)CNC(=O)c1cccs1)C(C(=O)NC1CCCCC1)c1cccnc1 (configuration not stated)	7.6%	-4.1%	-21.1%	9.6%	-4.1
Cc1ccc(OCc2cc(C(=O)N(C)Cc3cc(C4CC4)n[nH]3)no2)cc1C	-16.5%	?	23.1µM*	7.7%	2.6
Cc1cc(F)ccc1NC(=O)C1CSC2(C)CCC(=O)N12 (configuration not stated)	-1.4%	-5.0%	-7.1%	2.6%	-4.7
CCOc1cc(N2CCOCC2)c(OCC)cc1NC(=O)Cc1ccccc1OC	-25.4%	16.4µM*	18.4µM*	-26.7%	-12.5
COc1ccccc1N(CC(=O)Nc1ccc2c(c1)OCO2)S(=O)(=O)c1ccccc1	-8.0%	?	13µM*	-7.0%	7.5
C=CCN1C(=O)c2ccccc2NC1c1ccc(Br)s1 (configuration not stated)	8.3%	-22.8%	?	12.0%	-20.4
CCCOc1ccc(C2Nc3cccc4cccc(c34)N2)cc1	0.4%	20.6µM*	6.51µM*	-8.8%	33.8
O=C(NCc1ccccc1Br)c1cccc2c1C(=O)c1ccc(-c3ccc(OC(F)(F)F)cc3)cc1S2(=O)=O	-2.3%	8.2µM*	7.31µM*	-2.9%	6.0
COc1ccccc1CNC(=O)c1ccccc1OCc1ccc(F)cc1	3.3%	?	?	1.7%	14.5
OC(c1ccccc1)(c1nc(-c2cccc(C(F)(F)F)c2)cs1)C(F)(F)F (configuration not stated)	23.1µM*	?	?	16.4µM*	-29.5
CC(=O)c1ccc(NC(=O)CCc2c(C)nc3cc(-c4ccc(Cl)cc4)nn3c2C)cc1	·	?	6.51µM*	·	·
C=C(C)C1CCC(C)=C1COC(=O)Nc1ccccc1 (configuration not stated)	14.2%	?	?	2.9%	-61.6*
COC(=O)Cn1c(SCCOc2ccccc2OC)nc2ccccc21	·	-24.0%	-22.5%	·	·
Cc1cccc(CSc2nnc(-c3cccs3)n2Cc2ccco2)c1	-0.3%	?	?	?	-6.1
CCCn1c(C)cc(C(=O)CN2C(=O)NC3(CCCCCC3)C2=O)c1C	0.2%	10.3µM*	6.51µM*	1.1%	30.6
CCN1C(=O)c2cccc3c(S(=O)(=O)Nc4ccccc4OC)ccc1c23	-0.9%	11.6µM*	14.6µM*	-10.6%	-29.9
SMILES	HT1080NT lethal	TDP1 cell CPT	DT40 TDP1 no CPT	HT1080 IDH1KD tx	IL1B secr inh
Cc1ccc(C(=O)Nc2nc(-c3nnn(-c4cccc(C(F)(F)F)c4)c3C)ns2)cc1	·	3.26µM*	4.11µM*	·	·
CCCOc1cccc(-c2nc3ccccc3c(=O)o2)c1	-1.7%	?	?	-26.3%	0.0
Cc1ccc2cc(CN(CCN3CCOCC3)Cc3nnnn3Cc3ccco3)c(=O)[nH]c2c1C	4.4%	?	-24.5%	7.2%	-2.1
Cc1cc(C)n(-c2cc(N3CCN(S(=O)(=O)c4ccc(C)c(C)c4)CC3)ccc2[N+](=O)[O-])n1	-6.6%	20.6µM*	?	-1.7%	-2.2
Cc1ccc(NC(=O)Cn2c(-c3nonc3N)nc3ccccc32)cc1Cl	·	-12.6%	-3.8%	·	·
O=C(NCC1CCCO1)C1CC(=O)N(c2cccc(Cl)c2)C1 (configuration not stated)	20.5%	-4.6%	2.6%	16.9%	11.0
COc1ccccc1CNC(=O)C(NS(=O)(=O)c1cccs1)C(C)C (configuration not stated)	·	-22.4%	?	·	·
O=C(NCc1cccs1)c1cccc2c(-c3cccnc3)coc12	-7.0%	?	-65.8%	-2.0%	?
NC(=O)c1ccsc1NC(=O)c1ccc(S(=O)(=O)N2CCCc3ccccc32)cc1	-18.9%	16.4µM*	18.4µM*	-20.4%	0.0
CN1C(c2ccccc2)=NO[C@]1(C)c1ccccc1	14.1%	1.3%	-7.3%	10.2%	-16.8
O=C(NC1CCN(C(=O)NCc2ccccc2)CC1)c1ccccc1	8.6%	-1.2%	-16.3%	9.8%	11.4
O=C(O)c1c(NC(=O)N2CCOCC2)sc2c1CCCC2	0.7%	-0.4%	15.8%	5.8%	37.1
Nc1ncnc(Sc2ncccn2)c1[N+](=O)[O-]	-14.1%	1.16µM*	1.3µM*	16.4µM*	-27.3
O=c1c2ccccc2nc(/C=C/c2cccnc2)n1CCc1ccccc1	?	14.6µM*	13µM*	?	-70.6*
O=C(NC(=S)N1CCN(c2ccc(Cl)cc2[N+](=O)[O-])CC1)c1ccco1	-11.1%	?	?	-12.3%	11.8
CN(C)c1ccc(/C=C/c2nc3ccccc3c(=O)n2-c2ccc(C(=O)O)cc2)cc1	1.8%	-19.8%	?	-11.5%	-7.3
O=C1CC(N(O)C2CC(=O)N(Cc3ccccc3)C2=O)C(=O)N1Cc1ccccc1 (configuration not stated)	0.5%	20.6µM*	10.3µM*	-2.3%	3.8
CC1(C)C(O)=C(c2nc3ccccc3[nH]2)C(=N)N1c1ccccc1	?	?	?	?	-20.2
CC(=O)Nc1ccc(NC(=O)Cn2nc(C(=O)Nc3ccc(C)cc3)ccc2=O)cc1	-1.0%	-5.2%	23.3%	8.3%	-17.7
O=C1/C(=C/c2cccnc2)Oc2cc(OS(=O)(=O)c3ccc(F)cc3)ccc21	-4.9%	10.3µM*	?	4.3%	-21.5
